Records with an inconclusive call do not appear. Active and inactive are the calls of the source. The calls were made as follows: active = hit-call score of the fitted dose curve at least 0.9, where 1 is the maximum; inconclusive = response in the unintended direction; inactive = score below 0.9.

Read-out in the experiment: glucuronosyltransferase (UGT1A1), UGT1A1 (gene 54658)
Description: CLD_UGT1A1_48hr: CellzDirect (CLD) Gene Expression Assay for glucuronosyltransferase (UGT1A1) at 48 hours (AID 2283709).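 Also: actives increase expression relative to DMSO so potency refers to induction.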 Summed up:
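Quantitative nuclease protection assay (chemiluminescent) for UGT1A1 mRNA at 48 h in human hepatocyte cultures from two donors, redosed daily with fresh solutions. Induction fitted relative to 0.2% DMSO; phase-contrast morphology annotated cytotoxicity.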
As usually defined, the AC50 is the midpoint of the concentration-response curve, whichever way the signal moves. Regarding `O=C(Nc1ccccc1)Nc1cnns1`, the AC50 was 9.87 µM (active). Consider `O=C(O)C(F)(F)C(F)(F)C(F)(F)C(F)(F)C(F)(F)C(F)(F)C(F)(F)F`, for which the result was inactive. Same read-out and setting: the value for `Clc1ccccc1-c1nnc(-c2ccccc2Cl)nn1` was “inactive”; that for `Cc1cc(C)nc(NC(=O)NS(=O)(=O)c2ccccc2C(=O)OC2COC2)n1` was “inactive”; that for `C#CCN1C(=O)COc2cc(F)c(N3C(=O)C4=C(CCCC4)C3=O)cc21` was “inactive”.

In the case of `O=S(=O)(O)C(F)(F)C(F)(F)C(F)(F)C(F)(F)C(F)(F)C(F)(F)C(F)(F)C(F)(F)F`, the molecule was classed as inactive. Same read-out and setting: the entry for `Oc1cc(Cl)ccc1Oc1ccc(Cl)cc1Cl` is “inactive”; for `O=C(O)CCCOc1ccc(Cl)cc1Cl` it is “inactive”. For `CCC(C)Nc1c([N+](=O)[O-])cc(C(C)(C)C)cc1[N+](=O)[O-]` (stereo unspecified), the AC50 was 2.8 µM (active). `CNC(=O)/C=C(\C)OP(=O)(OC)OC`: the result was inactive. Still for that read-out and setting: the value for `CC1(C)C(C=C(Cl)Cl)C1C(=O)OC(C#N)c1ccc(F)c(Oc2ccccc2)c1` (stereo unspecified) was “inactive”; that for `CC(C)(C)C(O)/C(=C\c1ccc(Cl)cc1Cl)n1cncn1` (stereo unspecified) was “inactive”; that for `O=S1OCC2C(CO1)C1(Cl)C(Cl)=C(Cl)C2(Cl)C1(Cl)Cl` (stereo unspecified) was “inactive”. As for `COC(=O)c1ccccc1S(=O)(=O)NC(=O)Nc1nc(C)nc(OC)n1`, the molecule was called inactive. As to `CCOC1Oc2ccc(OS(C)(=O)=O)cc2C1(C)C` (stereo unspecified), the result was inactive.

For the molecule `CC(C)OC(=O)Nc1cccc(Cl)c1`, the AC50 is 12.8 µM (active). `COC(=O)c1ccccc1CS(=O)(=O)NC(=O)Nc1nc(OC)cc(OC)n1`: the call was inactive. Same read-out and setting: the entry for `CCOc1nc(NC)nc(NC(=O)NS(=O)(=O)c2ccccc2C(=O)OC)n1` is “inactive”. Still for that read-out and setting: the value for `CNC(=O)CSP(=S)(OC)OC` was “inactive”; that for `CCC(C)(NC(=O)c1cc(Cl)c(C)c(Cl)c1)C(=O)CCl` (stereo unspecified) was “inactive”; that for `COC(=O)c1ccccc1S(=O)(=O)NC(=O)N(C)c1nc(C)nc(OC)n1` was “inactive”. `O=C(O)COc1ccc(Cl)cc1Cl`: the result was inactive. Same read-out and setting: the value for `Oc1ccc(Cl)cc1Cc1ccccc1` was “inactive”. In the case of `CC(C)(C)C(O)C(Oc1ccc(Cl)cc1)n1cncn1` (stereo unspecified), the AC50 is 2.43 µM (active). Regarding `COc1cc(OC)nc(NC(=O)NS(=O)(=O)c2cc(NC=O)ccc2C(=O)N(C)C)n1`, the molecule was classed as inactive. As to `O=C(NC(=O)c1c(F)cccc1F)Nc1ccc(OC(F)(F)C(F)OC(F)(F)F)c(Cl)c1` (stereo unspecified), the call was inactive.

Source of the values: PubChem BioAssay (EPA / NIEHS).
